# Results taken from publication PMC5540273 (PLoS ONE, 2017).
# Legend:
# Conditions in all cases: concentration: 1 μM, replicates: in singlicate; n = 1
# EPHA7 = test system: EPHA7
# EPHA8 = test system: EPHA8
# EPHB1 = test system: EPHB1
# EPHB2 = test system: EPHB2
# EPHB3 = test system: EPHB3
# EPHB4 = test system: EPHB4
# EPHB6 = test system: EPHB6
# ERBB2 = test system: ERBB2
# ERBB3 = test system: ERBB3
# ERBB4 = test system: ERBB4
# ERK1 = test system: T1, ERK1
# T1 construct: gene MAPK3
# ERK2 = test system: T2, ERK2
# T2 construct: gene MAPK1
# ERK3 = test system: T3, ERK3
# T3 construct: gene MAPK6
# ERK4 = test system: T4, ERK4
# T4 construct: gene MAPK4
# ERK5 = test system: T5, ERK5
# T5 construct: gene MAPK7
# ERK8 = test system: T6, ERK8
# T6 construct: gene MAPK15
# ERN1 = test system: ERN1
# FAK = test system: T7, FAK
# T7 construct: gene PTK2
# FER = test system: FER
# FES = test system: FES
# 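Note: KINOMEscan kinase panel screen.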
SMILES,%Inh (EPHA7) [%],%Inh (EPHA8) [%],%Inh (EPHB1) [%],%Inh (EPHB2) [%],%Inh (EPHB3) [%],%Inh (EPHB4) [%],%Inh (EPHB6) [%],%Inh (ERBB2) [%],%Inh (ERBB3) [%],%Inh (ERBB4) [%],%Inh (ERK1) [%],%Inh (ERK2) [%],%Inh (ERK3) [%],%Inh (ERK4) [%],%Inh (ERK5) [%],%Inh (ERK8) [%],%Inh (ERN1) [%],%Inh (FAK) [%],%Inh (FER) [%],%Inh (FES) [%]
CN(C)S(=O)(=O)c1cc(-c2ccc3nccc(-c4cccc(S(N)(=O)=O)c4)c3c2)cnc1N [GSK1669921],15,27,31,0,11,16,25,15,0,0,3,0,0,0,0,40,8,0,5,14
COc1cccc(-c2ccc3c(NC(=O)C4CC4)n[nH]c3n2)c1 [SB-710903],16,30,0,24,24,16,48,51,0,36,0,0,0,8,0,11,0,0,0,0
O=C(NC1CCN(c2ccnc(Nc3ccc(F)cc3)n2)C1)c1cc2ccccc2s1 (centres unmarked) [GSK1379716],7,14,9,18,17,15,0,42,22,28,4,23,1,31,0,0,0,0,44,12
Cl.NC(=O)c1cccc(Nc2nccc(Nc3ccc(Oc4c(Cl)cccc4Cl)c(Cl)c3)n2)c1 [GW659009],0,6,93.5,0,0,0,32,92.5,93.3,93.9,0,0,0,0,0,10,12,0,0,0
COc1cc(Nc2nccc(N3CCC(NC(=O)c4cc5ccccc5s4)C3)n2)cc(OC)c1OC (centres unmarked) [GSK1379760],4,17,6,26,5,15,61,6,12,0,12,9,0,0,0,0,6,0,34,0
O=C(Nc1n[nH]c2cc(-c3ccoc3)ccc12)C1CC1 [SB-738481],0,31,0,0,0,5,10,0,0,0,0,0,0,0,0,84,0,7,0,5
c1ccc(-c2n[nH]cc2Nc2ccnc3ccccc23)nc1 [GW694077],11,21,18,0,1,0,0,0,4,0,0,0,7,0,0,25,22,0,0,0
COc1cc(Nc2ncc3c(C)nc(-c4cc5ccccc5[nH]4)n3n2)cc(OC)c1OC [GW869516],0,4,58,36,0,47,0,14,26,34,0,0,42,38,7,0,0,6,0,0
COc1cc2c(cc1OCCN1CCNCC1)ncc1c3ccc(C#N)cc3[nH]c21,0,0,0,2,0,0,55,4,0,28,0,0,0,23,15,12,44,10,0,2
COc1ccc(Nc2nccc(NCCNC(=O)c3cc4ccccc4s3)n2)cc1 [GSK1379896],0,3,16,0,5,0,0,4,0,0,0,0,0,0,0,0,0,11,12,0
